PubChem BioAssay (NCATS)
Results filed as inconclusive are left out. Where a call stands in place of a potency, no number is given. The source made the active and inactive calls. The call rests on the fitted dose curve; in most records, active means well fitted inhibition curve with a large enough effect; inconclusive means small, poorly fitted or top-dose-only effect; inactive means flat fitted curve, though single readings scatter. Peptide text beside a SMILES is read from it.

Test system: CP217
Experiment: qHTS profiling for inhibitors of Plasmodium falciparum proliferation (AID 504749); further: nearly all actives have a fitted effect of over 60% in size
Settings: P. falciparum in erythrocytes, SYBR Green DNA, 72 h; series mostly up to 12.8 µM
Summary of the method: (§1)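 Readout was DNA-dye fluorescence from lysed cultures, ex 485/em 535 nm. Parasitized red cells had grown 72 h with compound; data scaled between 0.29 uM artemisinin and DMSO wells and corrected using vehicle-only plates.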
Potency means the concentration at half of the fitted maximal effect.

Row | Structure (SMILES) | Potency
1 | CCC(C)C(=O)OC1CCC=C2C=CC(C)C(CCC3CC(O)CC(=O)O3)[C@@H]21 (stereo partly drawn) | inactive
2 | C[C@]1(c2ccccc2)OC(C(=O)O)=CC1=O | inactive
3 | OCC1OC([S-])[C@H](O)C(O)C1O.[Au+] (stereo partly drawn) | inactive
4 | COC(=O)N/N=C/C1=C[N+](=O)c2ccccc2[N+]1=O | inactive
5 | CN1CC(=O)N=C1N | inactive
6 | CNC1CC(N)[C@H](O)[C@@H](O[C@@H]2OC(CO)C3OC4(OC(C(N)CO)C(O)C(O)C4O)O[C@@H]3[C@H]2O)C1O (stereo partly drawn) | inactive
7 | COC1C=CO[C@@]2(C)Oc3c(C)c(O)c4c(O)c(c(C=NN5CCN(C)CC5)c(O)c4c3C2=O)NC(=O)/C(C)=C\C=CC(C)C(O)[C@@H](C)C(O)C(C)[C@H](OC(C)=O)C1C (stereo partly drawn) | 5010 nM (active)
8 | CC(=O)N[C@@H]1C(O)OC(CO)C(O)C1O (stereo partly drawn) | inactive
9 | CCC(CCC(C)C1CCC2C3CC=C4CC(O)CC[C@@]4(C)C3CC[C@@]12C)C(C)C (stereo partly drawn) | inactive
10 | O=C1OC(CO)C(O)C(O)C1O (stereo not drawn) | inactive
11 | COc1ccc(CC(N)C(=O)NC2C(CO)OC(n3cnc4c(N(C)C)ncnc43)C2O)cc1 (stereo not drawn) | 794 nM (active)
12 | CCCC(=O)O[C@]1(C(=O)CO)CCC2[C@@H]3CCC4=CC(=O)CC[C@]4(C)C3C(O)C[C@]21C (stereo partly drawn) | inactive
13 | COC(=O)C(Cc1ccccc1)NC(=O)C(N)CC(=O)O (stereo not drawn) (H-Asp-Phe-OMe; configuration not given here) | inactive
14 | CC[C@@]12CCCN3CCc4c(n(c5ccccc45)[C@](O)(C(=O)OC)C1)C32 (stereo partly drawn) | inactive
15 | CC1(C)SC2C(N3C(=O)C(c4ccccc4)NC3(C)C)C(=O)N2C1C(=O)O (stereo not drawn) | inactive
16 | CC1CCC(C(C)C)C(=O)C1 (stereo not drawn) | inactive

Row | Structure (SMILES) | Potency
17 | CC(=O)N[C@H](CC(C)C)C(=O)O | inactive
18 | CC(C)C1CCC(C(=O)NC(Cc2ccccc2)C(=O)O)CC1 (stereo not drawn) | inactive
19 | COc1ccc2cc(C(C)CO)ccc2c1 (stereo not drawn) | inactive
20 | COc1ccc2cc1Oc1ccc(cc1)CC1c3c(cc4c(c3Oc3cc5c(cc3OC)CCN(C)C5C2)OCO4)CCN1C (stereo not drawn) | 8910 nM (active)
21 | CNC1C(OC2C(O[C@@H]3C(O)C(O)[C@@H](N=C(N)N)C(O)C3N=C(N)N)OC(C)[C@@]2(O)CO)OC(CO)C(O)C1O (stereo partly drawn) | inactive
22 | CC1C2CCC3C4CC=C5CC(N(C)C)CC[C@@]5(C)C4CC[C@@]32CN1C (stereo partly drawn) | inactive
23 | C[C@]12C=CC(=O)C=C1CCC1C2C(O)C[C@]2(C)C1CC[C@]2(O)C(=O)CO (stereo partly drawn) | inactive
24 | COc1ccc2c(c1)N(C[C@@H](C)CN(C)C)c1ccccc1S2 | inactive
25 | CCOC(=O)C1=CC(OC(CC)CC)C(NC(C)=O)C(N)C1 (stereo not drawn) | inactive
26 | CN(C)CCc1c[nH]c2ccc(CC3COC(=O)N3)cc12 (stereo not drawn) | inactive
27 | NCC1CCC(N)C(O[C@@H]2C(O)[C@H](O[C@H]3OC(CO)C(O)C(N)C3O)[C@@H](N)C[C@H]2N)O1 (stereo partly drawn) | inactive
28 | OCC1O[C@H](OC2C(CO)O[C@@](O)(CO)C2O)C(O)C(O)C1O (stereo partly drawn) | inactive
29 | CC1(C)OC2CO[C@]3(COS(N)(=O)=O)OC(C)(C)OC3C2O1 (stereo partly drawn) | inactive
30 | CC(=O)OC1CCC2C3CCc4cc(O)ccc4C3CCC12C (stereo not drawn) | inactive
31 | CN(C)CCCOC1C(C(O)CO)OC2OC(C)(C)O[C@@H]21 (stereo partly drawn) | inactive
32 | COc1cc(C2c3cc4c(cc3C(O[C@@H]3OC5COC(c6cccs6)OC5C(O)C3O)C3COC(=O)C23)OCO4)cc(OC)c1O (stereo partly drawn) | 2000 nM (active)

Test system: CP237
Experiment: as above
Settings: P. falciparum in erythrocytes, SYBR Green DNA, 72 h; series mostly up to 12.8 µM
Summary of the method: as §1

Row | Structure (SMILES) | Potency
33 | CCC(C)C(=O)OC1CCC=C2C=CC(C)C(CCC3CC(O)CC(=O)O3)[C@@H]21 (stereo partly drawn) | inactive
34 | C[C@]1(c2ccccc2)OC(C(=O)O)=CC1=O | inactive
35 | OCC1OC([S-])[C@H](O)C(O)C1O.[Au+] (stereo partly drawn) | inactive
36 | COC(=O)N/N=C/C1=C[N+](=O)c2ccccc2[N+]1=O | inactive
37 | CN1CC(=O)N=C1N | inactive
38 | CNC1CC(N)[C@H](O)[C@@H](O[C@@H]2OC(CO)C3OC4(OC(C(N)CO)C(O)C(O)C4O)O[C@@H]3[C@H]2O)C1O (stereo partly drawn) | inactive
39 | COC1C=CO[C@@]2(C)Oc3c(C)c(O)c4c(O)c(c(C=NN5CCN(C)CC5)c(O)c4c3C2=O)NC(=O)/C(C)=C\C=CC(C)C(O)[C@@H](C)C(O)C(C)[C@H](OC(C)=O)C1C (stereo partly drawn) | 355 nM (active)
40 | CC(=O)N[C@@H]1C(O)OC(CO)C(O)C1O (stereo partly drawn) | inactive
41 | CCC(CCC(C)C1CCC2C3CC=C4CC(O)CC[C@@]4(C)C3CC[C@@]12C)C(C)C (stereo partly drawn) | inactive
42 | O=C1OC(CO)C(O)C(O)C1O (stereo not drawn) | inactive
43 | COc1ccc(CC(N)C(=O)NC2C(CO)OC(n3cnc4c(N(C)C)ncnc43)C2O)cc1 (stereo not drawn) | 891 nM (active)
44 | CCCC(=O)O[C@]1(C(=O)CO)CCC2[C@@H]3CCC4=CC(=O)CC[C@]4(C)C3C(O)C[C@]21C (stereo partly drawn) | inactive
45 | COC(=O)C(Cc1ccccc1)NC(=O)C(N)CC(=O)O (stereo not drawn) (H-Asp-Phe-OMe; configuration not given here) | inactive
46 | CC[C@@]12CCCN3CCc4c(n(c5ccccc45)[C@](O)(C(=O)OC)C1)C32 (stereo partly drawn) | inactive
47 | CC1(C)SC2C(N3C(=O)C(c4ccccc4)NC3(C)C)C(=O)N2C1C(=O)O (stereo not drawn) | inactive
48 | CC1CCC(C(C)C)C(=O)C1 (stereo not drawn) | inactive

Row | Structure (SMILES) | Potency
49 | CC(=O)N[C@H](CC(C)C)C(=O)O | inactive
50 | CC(C)C1CCC(C(=O)NC(Cc2ccccc2)C(=O)O)CC1 (stereo not drawn) | inactive
51 | COc1ccc2cc(C(C)CO)ccc2c1 (stereo not drawn) | inactive
52 | COc1ccc2cc1Oc1ccc(cc1)CC1c3c(cc4c(c3Oc3cc5c(cc3OC)CCN(C)C5C2)OCO4)CCN1C (stereo not drawn) | 2820 nM (active)
53 | CNC1C(OC2C(O[C@@H]3C(O)C(O)[C@@H](N=C(N)N)C(O)C3N=C(N)N)OC(C)[C@@]2(O)CO)OC(CO)C(O)C1O (stereo partly drawn) | inactive
54 | CC1C2CCC3C4CC=C5CC(N(C)C)CC[C@@]5(C)C4CC[C@@]32CN1C (stereo partly drawn) | inactive
55 | C[C@]12C=CC(=O)C=C1CCC1C2C(O)C[C@]2(C)C1CC[C@]2(O)C(=O)CO (stereo partly drawn) | inactive
56 | CCOC(=O)C1=CC(OC(CC)CC)C(NC(C)=O)C(N)C1 (stereo not drawn) | inactive
57 | CN(C)CCc1c[nH]c2ccc(CC3COC(=O)N3)cc12 (stereo not drawn) | inactive
58 | NCC1CCC(N)C(O[C@@H]2C(O)[C@H](O[C@H]3OC(CO)C(O)C(N)C3O)[C@@H](N)C[C@H]2N)O1 (stereo partly drawn) | inactive
59 | OCC1O[C@H](OC2C(CO)O[C@@](O)(CO)C2O)C(O)C(O)C1O (stereo partly drawn) | inactive
60 | CC1(C)OC2CO[C@]3(COS(N)(=O)=O)OC(C)(C)OC3C2O1 (stereo partly drawn) | inactive
61 | CC(=O)OC1CCC2C3CCc4cc(O)ccc4C3CCC12C (stereo not drawn) | inactive
62 | CN(C)CCCOC1C(C(O)CO)OC2OC(C)(C)O[C@@H]21 (stereo partly drawn) | inactive
63 | COc1cc(C2c3cc4c(cc3C(O[C@@H]3OC5COC(c6cccs6)OC5C(O)C3O)C3COC(=O)C23)OCO4)cc(OC)c1O (stereo partly drawn) | 2240 nM (active)
